Laboratory results reported in the supplement of paper PMC8728848.
Shown is part of a subset that was picked to be rich in the strongest signals.

How the values were obtained:
Assay in all cases: glycan array binding signal (z-score within array); higher = stronger binding
Settings in all cases: glycan notation: IUPAC condensed, linker removed
[1] = biological target: Fuc(a1-2)Gal(b1-4)GlcNAc(b1-3)[Fuc(a1-3)[Gal(b1-4)]GlcNAc(b1-6)]Gal(b1-4)Glc
In short: (§1)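 Glycan array data were curated from 3228 arrays in the Consortium for Functional Glycomics database and kept only where the protein sequence was available. Glycan names were converted to IUPAC-condensed notation, and columns mapping to the same glycan were averaged. The binding signal is a within-array Z-score, averaged across arrays of the same protein sequence at different concentrations or buffers and across linkers. Negative Z-scores can be read as non-binding.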

[2] = biological target: Fuc(a1-2)Gal(b1-4)[Fuc(a1-3)]GlcNAc(b1-2)[Fuc(a1-2)Gal(b1-4)[Fuc(a1-3)]GlcNAc(b1-4)]Man(a1-3)[Fuc(a1-2)Gal(b1-4)[Fuc(a1-3)]GlcNAc(b1-2)Man(a1-6)]Man(b1-4)GlcNAc(b1-4)GlcNAc
In short: as §1

[3] = biological target: Fuc(a1-2)[Gal(a1-3)]Gal(b1-4)GlcNAc(b1-3)[Fuc(a1-2)[Gal(a1-3)]Gal(b1-4)GlcNAc(b1-6)]GalNAc
In short: as §1

[4] = biological target: Fuc(a1-2)[Gal(a1-3)]Gal(b1-4)[Fuc(a1-3)]GlcNAc(b1-3)GalNAc
In short: as §1

[5] = biological target: Fuc(a1-2)[GalNAc(a1-3)]Gal(b1-3)GlcNAc(b1-6)GalNAc
In short: as §1

[6] = biological target: Fuc(a1-2)[GalNAc(a1-3)]Gal(b1-4)[Fuc(a1-3)]GlcNAc(b1-3)GalNAc
In short: as §1

[7] = biological target: Fuc(a1-3)[Gal(b1-4)]GlcNAc(b1-2)Man(a1-3)[Fuc(a1-3)[Gal(b1-4)]GlcNAc(b1-2)Man(a1-6)]Man(b1-4)GlcNAc(b1-4)[Fuc(a1-6)]GlcNAc
In short: as §1

[8] = biological target: Fuc(a1-3)[Gal(b1-4)]GlcNAc(b1-3)Gal(b1-4)[Fuc(a1-3)]GlcNAc
In short: as §1

[9] = biological target: Fuc(a1-3)[Gal(b1-4)]GlcNAc(b1-6)[Gal(b1-3)GlcNAc(b1-3)]Gal(b1-4)Glc
In short: as §1

[10] = biological target: Fuc(a1-3)[Gal3S(b1-4)]GlcNAc6S
In short: as §1

[11] = biological target: Fuc(a1-3)[GalNAc(b1-4)]GlcNAc6S
In short: as §1

[12] = biological target: Gal(a1-3)Gal(b1-3)GlcNAc(b1-2)Man(a1-3)[Gal(a1-3)Gal(b1-3)GlcNAc(b1-2)Man(a1-6)]Man(b1-4)GlcNAc(b1-4)GlcNAc
In short: as §1

[13] = biological target: Gal(a1-3)Gal(b1-3)[Fuc(a1-4)]GlcNAc(b1-2)Man(a1-3)[Gal(a1-3)Gal(b1-3)[Fuc(a1-4)]GlcNAc(b1-2)Man(a1-6)]Man(b1-4)GlcNAc(b1-4)GlcNAc
In short: as §1

Gal(a1-3)Gal(b1-4)GlcNAc = biological target: Gal(a1-3)Gal(b1-4)GlcNAc
In short: as §1

[14] = biological target: Gal(a1-4)Gal(b1-4)GlcNAc(b1-2)Man(a1-3)[Gal(a1-4)Gal(b1-4)GlcNAc(b1-2)Man(a1-6)]Man(b1-4)GlcNAc(b1-4)GlcNAc
In short: as §1

Gal(b1-3)Gal(b1-4)GlcNAc = biological target: Gal(b1-3)Gal(b1-4)GlcNAc
In short: as §1

Gal(b1-3)GalNAc = biological target: Gal(b1-3)GalNAc
In short: as §1

[15] = biological target: Gal(b1-3)GlcNAc(b1-3)Gal(b1-4)Glc
In short: as §1

[16] = biological target: Gal(b1-3)GlcNAc(b1-3)Gal(b1-4)GlcNAc
In short: as §1

[17] = biological target: Gal(b1-3)[Fuc(a1-4)]GlcNAc(b1-2)Man
In short: as §1

[18] = biological target: Gal(b1-3)[Fuc(a1-4)]GlcNAc(b1-3)Gal(b1-3)[Fuc(a1-4)]GlcNAc
In short: as §1

[19] = biological target: Gal(b1-3)[Fuc(a1-4)]GlcNAc(b1-6)GalNAc
In short: as §1

[20] = biological target: Gal(b1-4)GlcNAc(b1-2)[Gal(b1-4)GlcNAc(b1-4)]Man(a1-3)[Gal(b1-4)GlcNAc(b1-2)Man(a1-6)]Man(b1-4)GlcNAc(b1-4)GlcNAc
In short: as §1

B1: B936 (Bifidobacterium sp) (protein)
chain: MKNWKKAIALVASAAALVSVAACGPSNAGGSSDSGKKTVGFVAVGPEGGFRTANEKDIQKAFEDAGFDLTYSPTQNNDQQKQIQAFNKFVNDEVDAIILSSTEDSGWDDSLKKAAEAEIPVFTVDRNVDVKDAEAKKAIVAHIGPSNVWCGEQAAEFVNKNFPDGANGFILEGPAGLSVVKDRGTGWGNKVASNVKVLESQSANWSTDEAKTVTAGLLDKYKSDNPQFIFAQNDEMGLGAAQAVDAAGLKGKVKIITIDGTKNALQALVDGDLSYVIEYNPIFGKETAQAVKDYLDGKTVEKDIEIESKTFDAASAKEALDNNTRAY
[1]
  glycan array binding signal (z-score): -0.124
[2]
  glycan array binding signal (z-score): 0.564
[3]
  glycan array binding signal (z-score): -0.277
[4]
  glycan array binding signal (z-score): -0.217
[5]
  glycan array binding signal (z-score): 0.424
[6]
  glycan array binding signal (z-score): -0.006
[7]
  glycan array binding signal (z-score): 0.198
[8]
  glycan array binding signal (z-score): -0.555
[9]
  glycan array binding signal (z-score): -0.786
[10]
  glycan array binding signal (z-score): 0.399
[11]
  glycan array binding signal (z-score): -0.367
[12]
  glycan array binding signal (z-score): 2.85
[13]
  glycan array binding signal (z-score): 2.05
Gal(a1-3)Gal(b1-4)GlcNAc
  glycan array binding signal (z-score): -0.375
[14]
  glycan array binding signal (z-score): 2.19
Gal(b1-3)Gal(b1-4)GlcNAc
  glycan array binding signal (z-score): 11.1
Gal(b1-3)GalNAc
  glycan array binding signal (z-score): 4.57
[15]
  glycan array binding signal (z-score): 1.71
[16]
  glycan array binding signal (z-score): 4.33
[17]
  glycan array binding signal (z-score): 1.8
[18]
  glycan array binding signal (z-score): -0.183
[19]
  glycan array binding signal (z-score): 1.04
[20]
  glycan array binding signal (z-score): -0.689
